The full ranking holds about 33,000 sequences; the median of “E-score (-0.5 to 0.5)” is about -0.0014, and the highest 2% start at about 0.25. This is one part of a sample in which the highest values are shown more often than they occur.

In this test the target is T1, Cad1 (UniProt P24813).
T1 sequence: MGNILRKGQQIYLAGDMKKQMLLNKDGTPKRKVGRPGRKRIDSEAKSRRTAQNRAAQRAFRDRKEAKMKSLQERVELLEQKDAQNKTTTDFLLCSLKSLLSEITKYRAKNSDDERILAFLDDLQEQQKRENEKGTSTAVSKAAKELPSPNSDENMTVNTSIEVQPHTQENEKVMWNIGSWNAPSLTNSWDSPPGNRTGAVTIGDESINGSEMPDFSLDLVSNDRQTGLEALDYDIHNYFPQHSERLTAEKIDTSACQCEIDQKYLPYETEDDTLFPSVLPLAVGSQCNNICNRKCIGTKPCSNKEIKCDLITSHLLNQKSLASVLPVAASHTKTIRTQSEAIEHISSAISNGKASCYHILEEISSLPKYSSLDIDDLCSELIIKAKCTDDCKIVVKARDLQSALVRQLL
Nature of the test: PBM E-score (8-mer binding enrichment) (E-score (-0.5 to 0.5)); higher = stronger / more preferred TF binding. The note with it: protein concentration: 100 nM; construct: GST-full length. How it is done:
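Universal 'all 10-mer' protein binding microarrays (Agilent AMADID 015681) probed with GST-tagged S. cerevisiae TFs (full-length or DBD) made by in vitro transcription/translation (PURExpress), about 100-200 nM. Bound TF was detected with fluorescent anti-GST. Each ungapped 8-mer (which stands for itself and its reverse complement) is scored by the PBM enrichment score (E-score), a modified Wilcoxon-Mann-Whitney statistic from -0.5 to +0.5, computed with the Universal PBM Analysis Suite. Scale: above 0.35 generally sequence-specific binding.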
On to ACGCGCGG, for which the “PBM E-score” value was 0.136.

Regarding TAGTAAGA, the “PBM E-score” value amounted to 0.265.

For AACCAGAC, the “PBM E-score” value was -0.0829.

With AATAAGAA, the “PBM E-score” value amounted to 0.252.

For the sequence CTGTAGCC, the “PBM E-score” value is -0.0863.

As for TATAAATA, the “PBM E-score” value was 0.25.

Consider CTATCAAC, for which the “PBM E-score” value turned out to be 0.219.

As to AGTTTCCG, the “PBM E-score” value was determined as 0.105.

For CAAGCGCC, the “PBM E-score” value is -0.119.

Regarding TGTTGGAA, the “PBM E-score” value is 0.192.

Take AGAGAGAA: the “PBM E-score” value worked out at -0.0532.

As to AGGACACC, the “PBM E-score” value is 0.00026.

As for GATAAATA, the “PBM E-score” value was found to be 0.123.

As for GGGTAGAC, the “PBM E-score” value is -0.191.

With AATATGGA, the “PBM E-score” value was found to be 0.0714.

For the sequence CTTAATTA, the “PBM E-score” value came to 0.152.

As to CGGGTAGA, the “PBM E-score” value was determined as 0.0106.

With AGAACCAA, the “PBM E-score” value was -0.131.

Turning to CCTCTGCG, the “PBM E-score” value stood at -0.147.

Turning to GTATTCAA, the “PBM E-score” value is 0.14.

Take TCGCGCGA: the “PBM E-score” value was 0.308.

Consider ATGACATA, for which the “PBM E-score” value amounted to 0.267.

As for ACGGATCC, the “PBM E-score” value was determined as -0.0362.

Consider GTAAGCTA, for which the “PBM E-score” value is 0.298.

Regarding AACCTCAC, the “PBM E-score” value was -0.112.

On to CCTAATTA, for which the “PBM E-score” value was 0.156.

For the sequence ACAGCTGT, the “PBM E-score” value stood at 0.261.

Regarding ACATTATC, the “PBM E-score” value is 0.274.

Regarding AAGTCGAT, the “PBM E-score” value was 0.0428.

Take CAGACAAC: the “PBM E-score” value is 0.0003.

In the case of TGCGCTAA, the “PBM E-score” value came out at 0.156.

For GGCCTTGA, the “PBM E-score” value was 0.0013.

With AAATGATA, the “PBM E-score” value came out at 0.214.

For GCAAAAGA, the “PBM E-score” value was -0.0108.

On to GGAATGAC, for which the “PBM E-score” value came to -0.179.

ACAGAAAG: the “PBM E-score” value was -0.0964.

For GGACAGAA, the “PBM E-score” value is 0.0717.

In the case of GCGGTAGA, the “PBM E-score” value was -0.0737.

As for GAATCTGC, the “PBM E-score” value turned out to be 0.014.

For CGCATATA, the “PBM E-score” value was determined as -0.0685.

Turning to CACGCTGA, the “PBM E-score” value amounted to 0.143.

In the case of GAATATAA, the “PBM E-score” value came to 0.0963.

On to ACTATTAA, for which the “PBM E-score” value is 0.123.

For CACAAGTA, the “PBM E-score” value turned out to be -0.0393.

On to ACGGCGCC, for which the “PBM E-score” value is 0.139.

ATTAGCAG: the “PBM E-score” value amounted to 0.0216.

For GTAATCCA, the “PBM E-score” value turned out to be 0.277.

In the case of TGTGGCAA, the “PBM E-score” value was 0.0896.

As for ACGTAAGA, the “PBM E-score” value amounted to 0.199.

Turning to CAGCTGTC, the “PBM E-score” value was 0.253.

AATCCGGC: the “PBM E-score” value turned out to be 0.104.

As to GATTAGTA, the “PBM E-score” value was 0.31.

For CCTTATTA, the “PBM E-score” value is 0.211.

Turning to AAGTATGG, the “PBM E-score” value is 0.00171.

In the case of ACTCGAAA, the “PBM E-score” value came to -0.0505.

Regarding AGAACGCG, the “PBM E-score” value came out at 0.0894.

On to ATATCAAG, for which the “PBM E-score” value worked out at 0.251.

Regarding TCGCGCAA, the “PBM E-score” value was 0.27.

Consider AAAGCCTC, for which the “PBM E-score” value was determined as -0.186.

Consider CCAGCGTA, for which the “PBM E-score” value stood at -0.0528.

Turning to TATATACA, the “PBM E-score” value was 0.209.

As for AATCGAAG, the “PBM E-score” value worked out at 0.182.

With CGCAGACC, the “PBM E-score” value was -0.146.

ATATATCA: the “PBM E-score” value was determined as 0.134.

Regarding AAATAATT, the “PBM E-score” value was found to be 0.295.

For GAGCTTGC, the “PBM E-score” value was -0.048.

CGCACCGA: the “PBM E-score” value was found to be -0.0919.

Take ATCGATTC: the “PBM E-score” value was found to be 0.0832.

Turning to ACGCTGAT, the “PBM E-score” value came to 0.166.

As to ATAATTAG, the “PBM E-score” value stood at 0.285.

On to AGTAGCCA, for which the “PBM E-score” value came to -0.282.

Turning to AGCAATCG, the “PBM E-score” value worked out at 0.27.

For ACGTACTC, the “PBM E-score” value is -0.0542.

With ATTGTTAA, the “PBM E-score” value is 0.0122.

Turning to ATATTTAG, the “PBM E-score” value was found to be 0.255.

As for TCATTCAA, the “PBM E-score” value was 0.13.

For the sequence CAAGCAAA, the “PBM E-score” value is 0.0203.

As for GTTATTGA, the “PBM E-score” value is 0.159.

In the case of AACACGAT, the “PBM E-score” value amounted to 0.123.

Consider AATTAGAG, for which the “PBM E-score” value is 0.0346.

Take ATCGGTAG: the “PBM E-score” value worked out at 0.0904.

As for ACTAATTG, the “PBM E-score” value came to 0.197.

For the sequence CGATAATC, the “PBM E-score” value turned out to be -0.016.

Take ATACGCAA: the “PBM E-score” value was 0.119.

For the sequence CACGCCTC, the “PBM E-score” value was found to be -0.0988.

Regarding GTGAGTAA, the “PBM E-score” value was 0.129.
